Assay outcomes from PubChem BioAssay.
DT40 TDP1 CPT: qHTS for Inhibitors of human tyrosyl-DNA phosphodiesterase 1 (TDP1): qHTS in cells in presence of CPT. chicken DT40 Tdp1-/-;hTDP1 cells + 20 nM CPT, ATP luminescence, 48 h. actives 12% (n = 420,000). AID 686979, 2013. Potency, µM (highest dose often 46.2 µM), actives largely listed as inhibitors; note: nearly all actives have a fitted effect of over 55% in size
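Cell growth measured by CellTiter-Glo luminescence after a minimum 48 h, 37 C compound exposure with 20 nM CPT in Tdp1-knockout DT40 cells stably expressing hTDP1, seeded 400/well; qHTS titration format.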
uPA generation: qHTS for Inhibitors of Cell Surface uPA Generation; cell surface uPA generation assay, qHTS; Potency, µM (titrated, usually from 38.3 µM), actives largely listed as inhibitors; actives 0.31% (n = 330,000); AID 540303, 2011; active = well fitted inhibition curve with a large enough effect; inconclusive = small, poorly fitted or top-dose-only effect; inactive = no such curve, though single readings can be large or run the other way; tested in mouse RAW 264.7 cells; note: nearly all actives have a fitted effect of over 55% in size
HT1080-NT tox: qHTS for induction of synthetic lethality in tumor cells producing 2HG: qHTS for the HT-1080-NT fibrosarcoma cell line; HT-1080-NT fibrosarcoma viability, CellTiter-Glo ATP luminescence, 48 h; Potency, µM (series often up to 46.1 µM), usual class: cytotoxic; actives 1.6% (n = 360,000); AID 686970, 2013;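 note: NT is the 2HG producing partner of a matched IDH1 knockdown line; nearly all actives have a fitted effect of over 55% in size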
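750 cells/well, RPMI + 5% FBS; 2 h settle, compound pin-transfer, 48 h at 37 degrees C. CellTiter-Glo 10 min RT, luminescence. Normalized to DMSO and media-only wells.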
DT40 TDP1 no CPT: qHTS for Inhibitors of human tyrosyl-DNA phosphodiesterase 1 (TDP1): qHTS in cells in absence of CPT; DT40 Tdp1-/- hTDP1 cells, no CPT, ATP luminescence, 48 h; AID 686978, 2013; actives 15% (n = 420,000); Potency, µM (series often up to 46.2 µM), usual class: inhibitors; note: nearly all actives have a fitted effect of over 55% in size
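Camptothecin absent (DMSO only). Human TDP1-complemented DT40 knockout cells, 400 cells/well, 37 °C for minimum 48 hr; ATP measured via CellTiter-Glo, 30 min dark incubation, luminescence.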
IL1B secr inh: qHTS for Inhibitors of Inflammasome Signaling: IL-1-beta AlphaLISA Primary Screen; actives 4.7% (n = 360,000); THP-1 LPS/ATP IL-1B secretion, AlphaLISA, 16 h; hits give low values; AID 743279, 2014; activity change, % at 57.5 µM; in the data active = activity change below about -50%; inconclusive = mostly about -30% to -49%
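THP-1 cells pretreated 1 hr with compounds (up to 57.5 uM final), then stimulated with LPS (250 ng/mL final) plus ATP (1.25 mM final); secreted IL-1B measured by AlphaLISA after 16 hr, decreased signal indicating inhibition.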
HT1080 IDH1KD tx: qHTS for induction of synthetic lethality in tumor cells producing 2HG: qHTS for the HT-1080-IDH1KD cell line | actives 2% (n = 360,000) | HT-1080 IDH1 knockdown viability, ATP luminescence, 48 h | Potency, µM (titrated, usually from 46.1 µM), most hits filed as cytotoxic
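Assay cells: HT-1080 with IDH1 knockdown, 750 per well, RPMI/5% FBS. Exposure: 48 h at 37 °C following 2 h pre-incubation. Read: CellTiter-Glo luminescence; fitted concentration-response, curve class assigned.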
Numbers stand for hits; - = inactive; ? = inconclusive; . = no result shown; ! = a repeat was not active; [ ] = dose if it differs, or a comment. Rows were chosen to be rich in hits. Some 19% of all compounds tested hit in one or more screens of this group. Unless noted, calls come from the whole dose curve; as a rule, active = well fitted curve in the direction sought with a large enough effect; inconclusive = small, poorly fitted or top-dose-only effect, or another doubt; inactive = no such curve, though single readings can be large; an effect the other way counts as inactive or inconclusive.

SMILES	DT40 TDP1 CPT	uPA generation	HT1080-NT tox	DT40 TDP1 no CPT	IL1B secr inh	HT1080 IDH1KD tx
CC(CCN1C(Nc2ccccc2)=NC[C@@H]1Cc1ccccc1)c1ccccc1 (some centres not stated)	?	-	-	18.4µM	-	-
COc1cccc(CNC(=O)Cn2c(=O)n3nc(-c4cccc(C)c4)nc3c3ccccc32)c1	16µM	.	.	15µM	.	.
CN(C)S(=O)(=O)c1ccc(Cl)c(NC(=O)COc2ccccc2[N+](=O)[O-])c1	?	-	-	3.26µM	-	-
O=C(NCc1ccccn1)c1ccc(N2CCCC2)c([N+](=O)[O-])c1	-	-	-	-	-	-
COc1cccc(C(=O)N(Cc2nc(-c3ccc(Cl)cc3)no2)C(C)C)c1OC	18.4µM	.	.	20.6µM	.	.
CC(=O)N/C(=N\c1nc(C)cc(C)n1)Nc1ccc2ccccc2c1	?	-	-	?	-	-
Cc1ccc(OCC(=O)c2c(O)c3ccccc3oc2=O)cc1C	?	-	-	14.6µM	-	-
Cc1cn2c(=O)cc(COC(=O)COc3ccc(C)c(C)c3)nc2s1	-	.	.	-	.	.
O=C(NCCN1CCN(c2ccc([N+](=O)[O-])cc2)CC1)NCc1ccccc1	?	-	-	8.2µM	-	-
CC(C)OCCCNC(=O)c1nn(C)c2c1CSc1ccccc1-2	?	.	.	20.6µM	.	.
Cc1cccc(NC(=O)c2ccc(S(=O)(=O)N3CCCCC3)cc2)n1	-	-	-	-	-	-
CCc1noc(C)c1C(=O)N(C)CC(=O)Nc1ccc(F)c(F)c1F	-	-	-	-	-	-
O=C(c1[nH]c(C(F)(F)F)nc1-c1ccccc1)N1CCN(c2cccc(C(F)(F)F)n2)CC1	4.6µM	.	1.3µM	4.6µM	-	1.8µM
CCOc1ccc(CCNC(=O)NCc2noc3ccc(C)cc23)cc1	-	.	.	?	.	.
CCOc1ccc(S(=O)(=O)NCCC(=O)N(C)CC(=O)Nc2ccc(N3CCOCC3)cc2)cc1	-	-	-	?	-	-
COc1cc(OC)cc(C(=O)n2cnnc2N)c1	-	-	-	-	-	-
COc1ccccc1CNc1nc(Nc2ccc(C)cc2C)c2sccc2n1	15µM	.	21µM	7.3µM	?	23µM
CCc1ccc(NC(=O)N2CCC(N3CCN(Cc4ccc(C)cc4)C(=O)C3=O)CC2)cc1	-	.	.	-	.	.
Cc1ccc(OCC(=O)OCC(=O)NC2CCS(=O)(=O)C2)cc1C (configuration not stated)	-	.	-	-	-	-
COC(=O)[C@@H]1CCCN1Cc1ccc2c(c1)CN(Cc1cccn1-c1ncccn1)CCO2	?	.	.	-	.	.
O=c1oc2ccc(Br)cc2cc1-c1nc2c(s1)CCc1ccccc1-2	?	.	.	-	.	.
C=CCNC(=S)N1CCC(C(=O)c2ccc(C)cc2)CC1	25.9µM	-	-	?	-	-
O=c1cnc2cncnc2n1Cc1ccccc1	5.8µM	.	.	7.3µM	.	.
CC1(C2CC2)NC(=O)N(CC(=O)Nc2ccc(F)cc2F)C1=O (configuration not stated)	-	-	-[9.24 µM]	-	-	-
CCc1nc2ccc(C(=O)N(CC)CCN(C)C)cn2c1N(CC)C(=O)NCCc1ccccc1	-	.	-	-	-	-
SMILES	DT40 TDP1 CPT	uPA generation	HT1080-NT tox	DT40 TDP1 no CPT	IL1B secr inh	HT1080 IDH1KD tx
Cc1ccc(CN2CCC(C(=O)c3ccc(F)cc3)CC2)cc1	-	.	-	?	?	-
O=C(COC(=O)C1CC2CCCC(C1)C2=O)NNC(=O)c1ccccc1F (configuration not stated)	-	-	-	-	-	-
Cc1cccc(-c2cc3nc4c(c(N5CCC6(CC5)OCCO6)n3n2)CCCC4)c1	-	-	-	-	-	?
Cc1c(CNCCCc2ccccc2)c(C(=O)O)c(C)n1Cc1ccc(Cl)cc1	?	.	.	21µM	.	.
COCCN(C(=O)Cc1ccc(OC)c(OC)c1)c1nc(-c2cc(OC)ccc2OC)cs1	18.4µM	-	-	?	-	-
C/C(=N\Nc1nc2ccccc2[nH]1)c1ccc2c(c1)OCO2	15µM	-	?	26µM	-83	?
COC(=O)C1=Cc2cc(OC)cc([N+](=O)[O-])c2OC1N1CCOCC1 (configuration not stated)	?	-	-	26µM	-	-
COCc1nc2ccccc2n1CCCOc1ccccc1	23µM	-	-	26µM	-	-
CCNC(=O)C1CCCN(C(=O)c2cccc(OC(F)(F)F)c2)CC1 (configuration not stated)	?	.	-	?	-	-
c1ccc(C2Oc3ccccc3C3CC(c4cccs4)=NN32)cc1 (configuration not stated)	?	-	-	16µM	-	-
Clc1ccc(SCCN2CCNCC2)cc1	?	?	-	18µM	-	-
C/C(=N\NC(=S)Nc1ccc(C)c(C)c1)c1ccc(N2CCOCC2)cc1	5.8µM	-	-	5.8µM	-	-
COC(=O)C1CCN(Cc2ccc3c(c2)CN(C(=O)c2cc(C)nc(C)n2)CCO3)CC1	-[9.04 µM]	.	.	-	.	.
Cn1ncc2c(=O)[nH]cnc21	-	-	-	-	-	-
CN(C)S(=O)(=O)c1cccc(C(=O)Nc2ccccc2[N+](=O)[O-])c1	?	-	-	?	?	?
O=C(COC(=O)C1CSC2(c3ccc(F)cc3)CCC(=O)N12)NC(=O)NC1CCCC1 (configuration not stated)	-	-	-	-	-	-
CCCc1ccc(C(C)NC(=O)c2cnccn2)cc1 (configuration not stated)	?	-	-	23.1µM	-	-
CN1/C(=C\C=N\NC(=O)c2ccc(O)cc2)C(C)(C)c2ccccc21	20.6µM	-	-	18.4µM	-	-
Cc1ccc(S(=O)(=O)Nc2ccc(S(=O)(=O)Nc3cc(C)nc(C)n3)cc2)cc1	-	-	-	-	-	-
COC(=O)NCC(c1ccc2c(c1)OCO2)N1CCN(c2ccc(OC)cc2)CC1 (configuration not stated)	?	-	-	?	-	-
O=S(=O)(/C=C/c1ccccc1)Oc1ccccc1	26µM	.	?	16µM	-89	?
O=c1c(-c2ccco2)nc2ccccc2n1C(c1ccccn1)c1nc2ccccc2[nH]1 (configuration not stated)	?	.	-	?	-	-
CC12CCC=CC1=C(C=O)C1C2CCC2(C)C(O)CCC12 (configuration not stated)	?	-	-	26µM	-97	?
Cc1cccc(C)c1OCC(=O)N1CC2(C)CC1CC(C)(C)C2 (configuration not stated)	?	-	-	14.1µM	-	-
O=c1c(CCc2ccccc2)nc2cnc(N3CCNCC3)nc2n1-c1ccccc1	-	.	.	-	.	.
